Data reported in PubChem BioAssay (NCATS).
Records with an inconclusive call do not appear. Active and inactive are the calls of the source. The call rests on the fitted dose curve; in most records, active means well fitted cell-killing curve with a large enough effect; inconclusive means small, poorly fitted or top-dose-only effect, or effect the other way; inactive means no such curve, though single readings can be large or run the other way.

Columns and labels:
[1] = Quantitative High-Throughput drug screen in 47 multiple myeloma cell lines against the NCATS MIPE library collection: U266_ATCC cell viability assay (AID 1919864); further: nearly all actives have a fitted effect of over 35% in size; further: potency means the concentration at half of the fitted maximal effect
Outline: (§1)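 Cells were exposed to library compounds for 48 hours, after which ATP was measured by CellTiter-Glo. Signal was taken as median relative luminescence units.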

[2] = Quantitative High-Throughput drug screen in 47 multiple myeloma cell lines against the NCATS MIPE library collection: XG1_PLB cell viability assay (AID 1919866); further: nearly all actives have a fitted effect of over 35% in size; further: potency means the concentration at half of the fitted maximal effect
Outline: as §1

[3] = Quantitative High-Throughput drug screen in 47 multiple myeloma cell lines against the NCATS MIPE library collection: VP6_DJ cell viability assay (AID 1919867); further: nearly all actives have a fitted effect of over 40% in size; further: potency means the concentration at half of the fitted maximal effect
Outline: as §1

[4] = Quantitative High-Throughput drug screen in 47 multiple myeloma cell lines against the NCATS MIPE library collection: PE2_PLB cell viability assay (AID 1919869); further: nearly all actives have a fitted effect of over 35% in size; further: potency means the concentration at half of the fitted maximal effect
Outline: as §1

[5] = Quantitative High-Throughput drug screen in 47 multiple myeloma cell lines against the NCATS MIPE library collection: PCM6_Riken cell viability assay (AID 1919870); further: nearly all actives have a fitted effect of over 30% in size; further: potency means the concentration at half of the fitted maximal effect
Outline: as §1

[6] = Quantitative High-Throughput drug screen in 47 multiple myeloma cell lines against the NCATS MIPE library collection: RPMI8226_ATCC cell viability assay (AID 1919871); further: nearly all actives have a fitted effect of over 30% in size; further: potency means the concentration at half of the fitted maximal effect
Outline: as §1

[7] = Quantitative High-Throughput drug screen in 47 multiple myeloma cell lines against the NCATS MIPE library collection: KMS11_JCRBsus cell viability assay (AID 1919873); further: nearly all actives have a fitted effect of over 50% in size; further: potency means the concentration at half of the fitted maximal effect
Outline: as §1

[8] = Quantitative High-Throughput drug screen in 47 multiple myeloma cell lines against the NCATS MIPE library collection: KMS28BM_JCRB cell viability assay (AID 1919874); further: nearly all actives have a fitted effect of over 35% in size; further: potency means the concentration at half of the fitted maximal effect
Outline: as §1

[9] = Quantitative High-Throughput drug screen in 47 multiple myeloma cell lines against the NCATS MIPE library collection: XG6_PLB cell viability assay (AID 1919865); further: nearly all actives have a fitted effect of over 40% in size; further: potency means the concentration at half of the fitted maximal effect
Outline: as §1

[10] = Quantitative High-Throughput drug screen in 47 multiple myeloma cell lines against the NCATS MIPE library collection: OPM2_DSMZ cell viability assay (AID 1919872); further: nearly all actives have a fitted effect of over 30% in size
Outline: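 We plated 500 myeloma cells per well, pinned in MIPE 4.0 compounds, and incubated for 48 hours at 37C. ATP was then quantified with CellTiter-Glo, with DMSO and media-only wells defining 100% and 0%.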

[11] = Quantitative High-Throughput drug screen in 47 multiple myeloma cell lines against the NCATS MIPE library collection: UTMC2_PLB cell viability assay (AID 1919868); further: nearly all actives have a fitted effect of over 55% in size; further: potency means the concentration at half of the fitted maximal effect
Outline: as §1

[12] = Quantitative High-Throughput drug screen in 47 multiple myeloma cell lines against the NCATS MIPE library collection: SKMM1_PLB cell viability assay (AID 1919863); conditions: SKMM1 myeloma viability, CellTiter-Glo ATP, 48 h; viability: stronger effect = lower value; further: nearly all actives have a fitted effect of over 35% in size; further: potency means the concentration at half of the fitted maximal effect; on viability: series mostly up to about 46 µM
Outline: as §1

CNCC[C@H](Oc1cccc2ccccc12)c1cccs1
active: Potency [1] 2.35 µM | Potency [2] 0.833 µM | Potency [3] 3.72 µM | Potency [4] 4.18 µM | Potency [5] 3.72 µM | Potency [6] 23.5 µM | Potency [7] 26.4 µM | Potency [8] 26.4 µM

O=NN(CCCl)C(=O)NC1CCCCC1
inactive: Potency [1] | Potency [2] | Potency [3] | Potency [4] | Potency [5] | Potency [8]

O=P(O)(O)C(O)(Cc1cccnc1)P(=O)(O)O
inactive: Potency [9] | Potency [2] | Potency [4] | Potency [5] | Potency [10] | Potency [7] | Potency [8]

CCN(CC)CC#CCOC(=O)C(O)(c1ccccc1)C1CCCCC1 (centres undefined)
inactive: Potency [9] | Potency [2] | Potency [11] | Potency [4]

CCCCOc1ccc(CC(=O)NO)cc1
active: Potency [1] 8.33 µM
inactive: Potency [2] | Potency [5] | Potency [8]

COC(=O)Nc1nc2ccc(S(=O)c3ccccc3)cc2[nH]1 (centres undefined)
active: Potency [9] 9.35 µM | Potency [2] 8.33 µM | Potency [7] 8.33 µM

CCN(C)C(=O)Oc1cccc([C@H](C)N(C)C)c1
inactive: Potency [2] | Potency [4] | Potency [10] | Potency [7] | Potency [8]

COc1cnc(NS(=O)(=O)c2ccc(N)cc2)nc1
inactive: viability [12] 141% | Potency [1] | Potency [4] | Potency [6]

CNS(=O)(=O)CCc1ccc2[nH]cc(C3CCN(C)CC3)c2c1
inactive: Potency [5] | Potency [10] | Potency [7] | Potency [8]
active: Potency [12] 4.18 µM | Potency [9] 0.372 µM | Potency [2] 0.743 µM | Potency [11] 1.05 µM | Potency [4] 1.66 µM

O=C(O)C1CCCN(CCC=C(c2ccccc2)c2ccccc2)C1 (centres undefined)
inactive: viability [12] 122% | Potency [9] | Potency [2] | Potency [4] | Potency [5] | Potency [6] | Potency [10] | Potency [7] | Potency [8]

CS(=O)(=O)c1ccc([C@@H](O)[C@@H](CO)NC(=O)C(Cl)Cl)cc1
active: Potency [2] 18.7 µM | Potency [3] 16.6 µM | Potency [5] 16.6 µM | Potency [6] 2.35 µM | Potency [7] 11.8 µM
inactive: Potency [1]

C#CCN[C@@H]1CCc2ccccc21
inactive: Potency [1] | Potency [2] | Potency [4] | Potency [10] | Potency [7] | Potency [8]
active: Potency [6] 9.35 µM

NC(=O)N1c2ccccc2CC(=O)c2ccccc21
inactive: viability [12] 118% | Potency [2] | Potency [4] | Potency [5] | Potency [6] | Potency [10]

CCOC(=O)c1ccc(C#Cc2ccc3c(c2)C(C)(C)CCS3)nc1
inactive: viability [12] 115% | Potency [4] | Potency [6] | Potency [10] | Potency [8]

Cc1cccc(Nc2ccncc2S(=O)(=O)NC(=O)NC(C)C)c1
inactive: Potency [1] | Potency [9] | Potency [4] | Potency [10]

CC1CC2C3CCC4=CC(=O)C=C[C@]4(C)[C@@]3(F)[C@@H](O)C[C@]2(C)[C@@]1(O)C(=O)CO (some centres undefined)
active: Potency [3] 0.209 µM | Potency [5] 0.118 µM | Potency [6] 0.0296 µM
inactive: Potency [9] | Potency [2] | Potency [4] | Potency [10] | Potency [8]

C[C@@H](NCCCc1cccc(C(F)(F)F)c1)c1cccc2ccccc12
inactive: viability [12] 110% | Potency [1] | Potency [4] | Potency [5] | Potency [10] | Potency [8]

NCCCC(O)(P(=O)(O)O)P(=O)(O)O
active: Potency [5] 9.35 µM | Potency [8] 14.8 µM
inactive: viability [12] 137% | Potency [2] | Potency [4] | Potency [6]

O=c1oc2c(O)c(O)cc3c(=O)oc4c(O)c(O)cc1c4c23
inactive: Potency [1] | Potency [2] | Potency [4] | Potency [5] | Potency [10]

N[C@@H](C(=O)N[C@@H]1C(=O)N2C(C(=O)O)=C(Cl)CS[C@H]12)c1ccccc1
inactive: viability [12] 123% | Potency [4] | Potency [5] | Potency [6]

C[C@]12C=CC(=O)C=C1CC[C@@H]1[C@@H]2C(=O)C[C@@]2(C)[C@H]1CC[C@]2(O)C(=O)CO
inactive: viability [12] 141% | Potency [1] | Potency [3] | Potency [5] | Potency [6] | Potency [7] | Potency [8]

CN(C)CCc1c[nH]c2ccc(C[C@H]3COC(=O)N3)cc12
inactive: viability [12] 104% | Potency [2] | Potency [5] | Potency [6] | Potency [7] | Potency [8]

Nc1nc(N)c2nc(CNc3ccc(C(=O)NC(CCC(=O)O)C(=O)O)cc3)cnc2n1 (centres undefined)
active: Potency [1] 0.148 µM | Potency [2] 0.0332 µM | Potency [7] 0.0526 µM | Potency [8] 0.0296 µM

NS(=O)(=O)c1cc2c(cc1Cl)NC(C(Cl)Cl)NS2(=O)=O (centres undefined)
inactive: viability [12] 112% | Potency [9] | Potency [2] | Potency [3] | Potency [4] | Potency [6] | Potency [10] | Potency [7] | Potency [8]

CCC(=O)O[C@]1(C(=O)SCF)[C@H](C)C[C@H]2[C@@H]3C[C@H](F)C4=CC(=O)C=C[C@]4(C)[C@@]3(F)[C@@H](O)C[C@@]21C
inactive: Potency [4] | Potency [7] | Potency [8]
active: Potency [9] 4.18 µM | Potency [2] 14.8 µM | Potency [3] 33.2 µM | Potency [6] 0.0019 µM

CC(=O)CC(c1ccccc1)c1c(O)c2ccccc2oc1=O (centres undefined)
inactive: Potency [3] | Potency [4] | Potency [6] | Potency [7] | Potency [8]
